PubChem BioAssay (NCATS)
Inconclusive results are not listed. Active and inactive are the calls of the source. Calls follow the shape of the dose curve; as a rule, active = well fitted cell-killing curve with a large enough effect; inconclusive = small, poorly fitted or top-dose-only effect; inactive = flat fitted curve, though single readings scatter.

How the values were obtained:
[1] = Cell Viability - LYMP2-011 (AID 969); settings: LYMP2-011 lymphoblastoid cells viability; series mostly up to 92.2 µM; also: nearly all actives have a fitted effect of over 60% in size
Procedure, shortened: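 2500 cells/well in complete medium, compound-treated 24 h at 37 C. Viability read as intracellular ATP by CellTiter-Glo luminescence after 30 min at room temperature. AC50 from Hill fits of qHTS concentration-response data.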

[2] = Cell Viability - LYMP2-013 (AID 970); settings: LYMP2-013 lymphoblastoid cells viability; series mostly up to 92.2 µM; also: nearly all actives have a fitted effect of over 55% in size
Procedure, shortened: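 Human lymphoblastoid LYMP2-013 cells, 2500/well, treated 24 h at 37 C in complete medium; viability as intracellular ATP by CellTiter-Glo luminescence after 30 min. AC50 from Hill fits of qHTS concentration-response.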

[3] = Cell Viability - LYMP2-015 (AID 971); settings: LYMP2-015 lymphoblastoid cell viability; series mostly up to 92.2 µM; also: nearly all actives have a fitted effect of over 55% in size
Procedure, shortened: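 LYMP2-015 human lymphoblastoid cells (2500/well) in complete medium, compound-treated 24 h at 37 C; viability read as cellular ATP by CellTiter-Glo luminescence after 30 min at room temperature. AC50 from Hill-equation fits of qHTS concentration-response data.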

[4] = Cell Viability - LYMP2-017 (AID 972); settings: LYMP2-017 lymphoblastoid cell viability; series mostly up to 92.2 µM; also: nearly all actives have a fitted effect of over 55% in size
Procedure, shortened: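 LYMP2-017 human lymphoblastoid cells (2500/well) settled 5 hr at 37 C, then exposed to compound 24 hr at 37 C in complete medium. Viability taken as intracellular ATP by CellTiter-Glo luminescence after 30 min at RT; AC50 from Hill fits.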

[5] = Cell Viability - LYMP2-019 (AID 973); settings: LYMP2-019 lymphoblastoid cell line viability; series mostly up to 92.2 µM; also: nearly all actives have a fitted effect of over 55% in size
Procedure, shortened: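 Human lymphoblastoid LYMP2-019 cells (2500/well) preincubated 5 h at 37 C, then treated 24 h at 37 C in complete medium. Viability by CellTiter-Glo ATP luminescence after 30 min at room temperature; AC50 from Hill fits.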

[6] = Cell Viability - LYMP2-021 (AID 974); settings: LYMP2-021 lymphoblastoid cells viability; series mostly up to 92.2 µM
Procedure, shortened: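 Human lymphoblastoid LYMP2-021 cells, 2500/well in complete medium, treated 24 hours at 37 C. Intracellular ATP by CellTiter-Glo luminescence (30 min, RT); AC50 from Hill fits of concentration-response.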

[7] = Cell Viability - LYMP2-023 (AID 975); settings: LYMP2-023 lymphoblastoid cell viability; series mostly up to 92.2 µM
Procedure, shortened: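 LYMP2-023 human lymphoblastoid cells, 2500/well, preincubated 5 hr at 37 C, then compound-treated 24 hr at 37 C in complete medium. CellTiter-Glo luminescence (ATP) after 30 min at room temperature; AC50 from Hill-equation fits; tetraoctylammonium bromide positive control.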

[8] = Cell Viability - LYMP2-025 (AID 976); settings: LYMP2-025 lymphoblastoid cell viability; series mostly up to 92.2 µM
Procedure, shortened: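 Human lymphoblastoid LYMP2-025 cells, 2500/well, exposed 24 h at 37 C in complete medium in 1536-well qHTS. Viability as cellular ATP by CellTiter-Glo luminescence; AC50 from Hill fits of concentration-response data.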

[9] = Cell Viability - LYMP2-002 (AID 977); settings: LYMP2-002 lymphoblastoid cell viability, qHTS; series mostly up to 92.2 µM;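 also: compound exposure lasted 24 h at 37 °C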
Procedure, shortened: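 Human lymphoblastoid LYMP2-002 cells, 2500 per well, exposed to compounds for 24 h at 37 C in complete medium; viability read as intracellular ATP by CellTiter-Glo luminescence, AC50 from Hill fits.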

[10] = Cell Viability - LYMP2-006 (AID 978); settings: LYMP2-006 lymphoblastoid cell viability, qHTS; series mostly up to 92.2 µM; also: nearly all actives have a fitted effect of over 60% in size
Procedure, shortened: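 In this cytotoxicity screen, the human lymphoblastoid line grew in complete medium with test compounds for 24 hr at 37 C. Cellular ATP served as the viability signal.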

[11] = Cell Viability - LYMP2-007 (AID 979); settings: LYMP2-007 lymphoblastoid cell viability; series mostly up to 92.2 µM;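 also: cells exposed to compound for 24 h before reading; nearly all actives have a fitted effect of over 60% in size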
Procedure, shortened: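 Human lymphoblastoid LYMP2-007 cells (2500/well) preincubated 5 h at 37 C, then treated 24 h at 37 C in complete medium. Viability by CellTiter-Glo ATP luminescence after 30 min at room temperature; AC50 from Hill fits.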

[12] = Cell Viability - LYMP2-008 (AID 980); settings: LYMP2-008 lymphoblastoid cell viability, qHTS; series mostly up to 92.2 µM; also: nearly all actives have a fitted effect of over 60% in size
Procedure, shortened: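 LYMP2-008 lymphoblastoid cells (2500/well) plated 5 h, then treated 24 h at 37 C in complete medium. Viability read as intracellular ATP by CellTiter-Glo luminescence after 30 min at room temperature; AC50 from Hill fits.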

[13] = Cell Viability - LYMP2-010 (AID 981); settings: LYMP2-010 lymphoblastoid cell viability, qHTS; series mostly up to 92.2 µM; also: nearly all actives have a fitted effect of over 55% in size
Procedure, shortened: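 Human lymphoblastoid LYMP2-010 cells (2500/well) treated 24 h at 37 C in complete medium; viability read as intracellular ATP by CellTiter-Glo luminescence. AC50 from Hill fits of concentration-response data; tetraoctylammonium bromide positive control.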

[14] = Cell Viability - LYMP2-012 (AID 982); settings: LYMP2-012 lymphoblastoid cell viability qHTS; series mostly up to 92.2 µM
[15] = Cell Viability - LYMP2-014 (AID 983); settings: LYMP2-014 lymphoblastoid cells, viability qHTS; series mostly up to 92.2 µM; also: nearly all actives have a fitted effect of over 50% in size
Procedure, shortened: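 LYMP2-014 human lymphoblastoid cells, 2500/well, treated 24 h at 37 C in complete medium; viability by CellTiter-Glo ATP luminescence after 30 min at room temperature. AC50 from Hill fits of qHTS concentration-response; tetraoctylammonium bromide positive control.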

[16] = Cell Viability - LYMP2-016 (AID 984); settings: LYMP2-016 lymphoblastoid cell viability, qHTS; series mostly up to 92.2 µM; also: nearly all actives have a fitted effect of over 55% in size
Procedure, shortened: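 Concentration-dependent ATP depletion measured in LYMP2-016 lymphoblastoid cells, 24 h, 37 C; luciferase-based luminescent detection; Hill-equation AC50.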

[17] = Cell Viability - LYMP2-018 (AID 985); settings: LYMP2-018 lymphoblastoid cells, viability (qHTS); series mostly up to 92.2 µM;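 also: compound exposure lasted 24 hr at 37 °C; nearly all actives have a fitted effect of over 50% in size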
Procedure, shortened: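 Human lymphoblastoid LYMP2-018 cells, 2500/well, settled 5 hr at 37 C then exposed to compound 24 hr at 37 C; intracellular ATP measured by CellTiter-Glo luminescence. AC50 from Hill-equation concentration-response fits.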

[18] = Cell Viability - LYMP2-020 (AID 986); settings: series mostly up to 92.2 µM; also: nearly all actives have a fitted effect of over 55% in size
Procedure, shortened: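 Human lymphoblastoid LYMP2-020 cells (2500/well) preincubated 5 h at 37 C, then treated 24 h at 37 C. Viability measured as intracellular ATP by CellTiter-Glo luminescence after 30 min at room temperature; AC50 from Hill fits.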

[19] = Cell Viability - LYMP2-022 (AID 987); settings: LYMP2-022 lymphoblastoid cell viability; series mostly up to 92.2 µM; also: nearly all actives have a fitted effect of over 55% in size
Procedure, shortened: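 LYMP2-022 lymphoblastoid cells (2500/well, complete medium) were treated with compounds for 24 hours at 37 C; intracellular ATP was then read by CellTiter-Glo luminescence after 30 min at room temperature. AC50 values were derived from Hill-equation fits.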

[20] = Cell Viability - LYMP2-024 (AID 988); settings: LYMP2-024 lymphoblastoid cell viability; series mostly up to 92.2 µM; also: nearly all actives have a fitted effect of over 60% in size
Procedure, shortened: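 Human lymphoblastoid LYMP2-024 cells (2500/well) rested 5 hr, then treated with compound for 24 hr at 37 C in complete medium. Viability was measured as intracellular ATP by CellTiter-Glo luminescence. AC50 values came from Hill-equation fits.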

Measured: outcome

Cc1cc(O)c2c(c1)C(=O)c1cccc(O)c1C2=O
inactive: [1] | [2] | [3] | [4] | [5] | [6] | [7] | [8] | [9] | [10] | [11] | [12] | [13] | [14] | [15] | [16] | [17] | [18] | [19] | [20]
